Compound activity deposited in PubChem by National Center for Advancing Translational Sciences (NCATS).
An excerpt weighted towards active compounds, which were near 0.45% of everything screened.
FMDV RLuc = antivirals against foot and mouth disease virus replicon; 120,000 compounds, 0.32% hits; FMDV replicon cells, Renilla luciferase signal; AID 1745857; Potency, µM (top dose mostly 57.5 µM), hits mostly inhibitors; further: nearly all actives have a fitted effect of over 55% in size
FMDV FLuc = FMDV antiviral activity by firefly signal; FMDV antiviral cell assay, firefly luciferase signal; Potency, µM (doses to about 57.5 µM), most hits filed as inhibitors; 120,000 compounds, 0.23% hits; further: nearly all actives have a fitted effect of over 60% in size
Each line names hits and unclear results; the compound was inactive in the other large screens. The call rests on the fitted dose curve.

CCC(C)S(=O)(=O)c1oc(-c2cccs2)nc1S(=O)(=O)c1ccccc1 (stereo not drawn)	FMDV FLuc 31.6µM
O=C(CCc1ccccc1)Nc1c(NC2CCCCC2)c2ccccc2oc1=O	none
COc1ccc(NC(=O)CCn2cnc3onc(-c4ccc(F)cc4)c3c2=O)cc1OC	FMDV RLuc 3.98µM, FMDV FLuc inconclusive
CSc1ccc(CN(C)C(=O)CSc2nnc(COc3ccc(Cl)cc3)n2C)cc1	FMDV RLuc 3.98µM, FMDV FLuc 10µM
CCOC(=O)c1cccc(Nc2nc3ccccc3nc2NS(=O)(=O)c2ccccc2)c1	none
Cc1ccc(F)cc1S(=O)(=O)N(Cc1cc(CN2CCOCC2)cs1)c1ccc(F)cc1	none
CCc1ccc2oc(C(=O)NCCc3ccc(OC)c(OC)c3)cc(=O)c2c1	FMDV RLuc inconclusive, FMDV FLuc 35.5µM
CCCNc1ncnc2onc(C)c12	none
Cc1ccc(NC(=O)C2CCCCC2)cc1	none
Cc1ccc2oc(C(=O)N3CCC(c4nc5ccccc5s4)CC3)c(C)c2c1	none
COC(=O)C1CN(Cc2cn(Cc3ccc(C)cc3)nn2)CCS(=O)(=O)N1Cc1ccc(OC)cc1 (stereo not drawn)	none
CNC(=O)COC(=O)c1cc(Cl)ccc1Cl	none
Cc1ccc2c(CN3CCN(C(=O)c4cccc(F)c4)CC3)cc(=O)oc2c1	none
O=C(Nc1ccc(Br)cc1)c1cccc(S(=O)(=O)N2CCc3ccccc32)c1	FMDV RLuc 3.98µM, FMDV FLuc 31.6µM
COc1ccc2c(c1)CC/C2=N\OC(=O)c1cc(SC)ccc1Cl	none
CNC(=O)NC(=O)C(C)SC(C)c1ccccc1F (stereo not drawn)	none
O=C(CN1CCN(c2ccc(C(F)(F)F)cn2)CC1)NC1CCCCC1	FMDV RLuc inconclusive, FMDV FLuc 28µM
O=C(O)c1ccccc1CCc1ccccc1	none
Cc1oc(-c2nc(C#N)c(NCCN(C)C)o2)cc1S(=O)(=O)N(C)C	none
O=C(O)c1ccc(Cl)c(NC(=O)c2ccc(Cl)s2)c1	none
CC(=O)c1cccc(NS(=O)(=O)c2ccc(-c3cnc(C4CC4)o3)cc2)c1	FMDV FLuc 8.91µM
Cc1ccc(C)c(OC(=O)c2ccco2)c1C	none
CN1CCC(OC(=O)c2ccccc2)(c2ccccc2)C(C)(C)C1 (stereo not drawn)	none
COc1ccc(-c2nsc(NC(=O)COc3ccccc3OC)n2)cc1	none
CC(=O)c1c(C)[nH]c(C(=O)CSc2ccc(Br)cc2)c1C	none
COc1ccc(/C=C/C(=O)c2ccc(C(=O)O)s2)cc1OC	none
COCCOc1ccc(/C=C/C(=O)c2ccc(C#N)cc2)cc1OC	none
COCCn1c(N2CCN(C)CC2)nc2c1c(=O)[nH]c(=O)n2C	none
Cc1ccc(C(=O)NC23CC4CC(CC(C4)C2)C3)cc1C	none
CCn1c(CCc2cccc(NC(=O)c3ccc(C#N)cc3)c2)nc2ccccc21	FMDV RLuc 11µM, FMDV FLuc 14µM
CCCOc1ccc(C(=O)Nc2ccc(-c3cc4ccccc4oc3=O)c(C)c2)cc1	FMDV RLuc 4.47µM, FMDV FLuc 7.94µM
CC(C)CNC(=O)c1cc2cc(N(C)S(C)(=O)=O)ccc2s1	FMDV RLuc inconclusive
O=C(Nc1cccc(OCC2CCCO2)c1)C1CCCC1 (stereo not drawn)	none
COc1ccc(NC(=O)c2c(NCc3cccs3)sc3c2CCCC3)cc1	FMDV RLuc 8.91µM
CCC1CN(C(=O)N2CCC(C(=O)N3CCN(c4cccc(C)c4C)CC3)CC2)c2ccccc2O1 (stereo not drawn)	FMDV RLuc 28µM, FMDV FLuc inconclusive
CCCn1c(N(C)Cc2ccccc2)nc2c1c(=O)n(C)c(=O)n2C	FMDV RLuc inconclusive, FMDV FLuc 14µM
N#Cc1ccccc1CON=C1CCC2(CC1)OCCO2	none
CCOc1ccc2nc(NC(=O)CS(=O)(=O)c3ccc(Cl)cc3)sc2c1	FMDV RLuc inconclusive, FMDV FLuc 8.91µM
O=C(NC(Nc1ccc(Br)cc1)C(=O)c1ccccc1)c1ccccc1 (stereo not drawn)	none
COc1ccc(-c2nc(SCc3cc(=O)c4cc(C)ccc4[nH]3)n[nH]2)cc1	FMDV RLuc inconclusive
Cc1ccc(Nc2nc3nonc3nc2Nc2cccc(C(F)(F)F)c2)cc1Cl	FMDV RLuc 2.2µM, FMDV FLuc inconclusive
COC(=O)c1cc(C(C)C)sc1NC(=O)c1ccccc1Cl	none
Cc1cccc(COc2ccc(CNC(=O)c3nccnc3N)cc2)c1	FMDV RLuc 14µM, FMDV FLuc inconclusive
COc1ccc(C)cc1S(=O)(=O)Nc1ccc(Nc2cc(N3CCCCC3)nc(C)n2)cc1	FMDV FLuc inconclusive
CCCCn1nc(C(=O)N2CCCC2c2cccs2)c2ccccc2c1=O (stereo not drawn)	none
COc1ccc(N(Cc2cc(CN3CCOCC3)cs2)S(=O)(=O)c2cc(C)cc(C)c2)cc1	FMDV FLuc 25µM
CCc1ccc(-c2nc(COC(=O)c3c(C)nsc3N)cs2)cc1	FMDV RLuc 1.41µM, FMDV FLuc inconclusive
N#C/C(=C\c1ccc(OCc2ccc(C#N)cc2)cc1)c1nc2ccccc2[nH]1	FMDV RLuc 4µM
CO/C=C(/C(=O)OC)c1ccccc1Oc1cc(Oc2ccccc2C#N)ncn1	FMDV RLuc 17.8µM, FMDV FLuc inconclusive
CCOc1cc(C2CC(=O)Nc3c(-c4ccc(OC)cc4)csc32)ccc1OCC(N)=O (stereo not drawn)	FMDV RLuc 8.9µM, FMDV FLuc 13µM
Cc1cccc(NC(=O)CC2(C(=O)O)CCCCC2)c1	none
COc1ccc(NC(=O)C(C)Oc2cc(C)cc(C)c2)c2cccnc12 (stereo not drawn)	FMDV RLuc 28.2µM, FMDV FLuc inconclusive
Cc1ccc(OCC(=O)NCc2nncn2C)c(C)c1	none
Cc1ccccc1NC(=O)C(C#N)=C1CCCCCC1	none
Cc1cc(Nc2ccccc2)nc(Nc2ccc(NC(=O)c3ccc(Cl)cc3)cc2)n1	FMDV RLuc 12.6µM, FMDV FLuc 14.1µM
CCOC(=O)C1=C(Nc2ccccc2)O/C(=C\c2ccc(OC(F)F)cc2OC(F)F)C1=O	FMDV RLuc inconclusive, FMDV FLuc 10µM
Cn1c(=O)c2[nH]c(N3CCN(C(=O)CN4CCN(c5ccccc5)CC4)CC3)nc2n(C)c1=O	none
O=C(Nc1ccc(C23CC4CC(CC(C4)C2)C3)cc1)c1ccccc1Cl	none
COc1ccc2c(c1)CCC/C2=N\OC(=O)c1cc(Cl)ccc1SC	none
O=C(CCCc1c[nH]c2ccccc12)Nc1ccc2ncccc2c1	none
CCc1ccccc1Nc1nn2c(=O)c3ccc(C(=O)NCCc4ccccc4)cc3nc2s1	none
Cc1ccc(C)c(N2CCN(C(=O)Cn3c(C)c4cnn(-c5ccccc5)c(=O)c4c3C)CC2)c1	FMDV RLuc 22.4µM, FMDV FLuc 25.1µM
Clc1ccc(-c2ccc(CNCC3CCNCC3)o2)c(Cl)c1	FMDV RLuc 28.2µM, FMDV FLuc inconclusive
COc1cc(-c2noc(-c3ccc(Br)cc3)n2)cc(OC)c1OC	none
COC(=O)c1ccc(C2NC(=O)NC(C)=C2C(=O)N2CCOCC2)cc1 (stereo not drawn)	none
C[N+]1(CCCCCCCCCCCCCO)CCCC1	FMDV RLuc 20µM, FMDV FLuc inconclusive
CC(=O)Nc1nc2ccc(CCC(=O)N3CCN(c4cccc(Cl)c4)CC3)cc2s1	none
CC(=O)Nc1nnc(Cc2ccccc2F)s1	none
CCNc1nc(-c2ccc(S(=O)(=O)N3CCCCCC3)cc2)cs1	none
CC(OC(=O)c1ccc2c(c1)NC(=O)CS2)C(=O)c1ccccc1 (stereo not drawn)	none
Cn1cnc2c1c(=O)n(CCCSc1nnc(-c3ccc(C(C)(C)C)cc3)o1)c(=O)n2C	FMDV RLuc inconclusive
